Experimental data: PubChem BioAssay AID2242 (National Center for Advancing Translational Sciences (NCATS), 2010)
Among all 200,000 compounds or so, about 720 (0.36%) were called active. About 8% were inconclusive and are not listed. Calls follow the shape of the dose curve; as a rule, active = well fitted activation curve with a large enough effect; inconclusive = small, poorly fitted or top-dose-only effect, or effect the other way, or another doubt; inactive = flat fitted curve, though single readings scatter. The list shows a part of the results.

What follows are compounds tested against Lysosomal alpha-glucosidase (Homo sapiens) (UniProt P10253) (assay: qHTS Assay for Activators of Human alpha-Glucosidase as a Potential Chaperone Treatment of Pompe Disease). Settings: purified enzyme, 4-MU-alpha-glucoside fluorescence, 20 min.
From the text: NIH Chemical Genomics Center [NCGC] NIH Molecular Libraries Probe Production centers Network [MLPCN] MLPCN Grant: 1R03MH084841-01 Assay Submitter (PI): Wei Zheng NCGC Assay Overview: Alpha-glucosidase is responsible for hydrolysis of terminal, non-reducing 1,4-linked alpha-D-glucose residues with release of alpha-D-glucose. It is a lysosomal hydrolase that is required for the degradation of a small percentage (1-3%) of cellular glycogen in human. Deficiency of this enzyme results in glycogen-storage disease type II (GSDII), also referred to as Pompe disease, an autosomal recessive disorder. Structurally normal glycogen is accumulated in lysosomes and cytoplasm in affected patients, primarily in muscle tissues. Excessive glycogen storage within lysosomes may interrupt normal functioning of other organelles and leads to cellular injury. In turn, this leads to enlargement and dysfunction of the entire organ involved (eg, cardiomyopathy and muscle weakness). It has reported that the improper folding and trafficking of alpha-glucosidase resulting from the genetic mutations may account for a significant number of Pompe patients. […] We optimized this alpha-glucosidase assay in 1536-well plate format for identifying the novel small molecule inhibitors with the structures other than the sugar analogs in order to develop the new pharmacological chaperones, but are also able to detect potential activators. In conjunction with assays against alpha-galactosidase (AID 1467), fluorogenic false positive compounds can be identified.
NCGC Assay Protocol Summary: This is a fluorogenic enzyme assay with 4-methylumbelliferyl-alpha-D-[…] as the substrate and human alpha-glucosidase as the enzyme preparation. Upon the hydrolysis of this fluorogenic substrate, the resulting product, 1. 4-methyllumbelliferone, can be excited at 365 nm and emits at 440 nm which can be detected by a standard fluorescence plate reader. Data were normalized to the controls for basal activity (without enzyme) and 100% activity (with enzyme). In the AC50 values were determined from concentration-response data modeled with the standard Hill equation. Assay buffer: 50 mM citric acid (titrated with potassium phosphate to pH 5.0), 0.005% Tween-20, pH 5.0. (pH 5.0 is an optimal condition for this enzyme assay) 1536-well assay protocol for the human alpha-glucosidase: (1) Add 2 ul/well of enzyme (4 nM final) (2) Add 23 nL compounds in DMSO solution. The final titration was 0.7 nM to 77 uM. (3) Add 1 ul of substrate (400 uM final) (4) Incubate at room temperature for 20 min. (5) Add 2 ul stop solution (1M NaOH and 1M Glycine mixture, pH 10) (6) Detect the assay plate in a ViewLux plate reader (PerkinElmer) with Ex=365 nm and Em=440nm. Keywords: Alpha-glucosidase, Pompe Disease, pharmacological chaperone, chaperone therapy, high throughput screening, alpha-glucosidase inhibitor, MLSMR, MLSCN, NIH Roadmap, qHTS and NCGC
Also: nearly all actives have a fitted effect of over 80% in size.
Potency is read from the fitted curve at half-maximal effect.

| Structure (SMILES) | Potency |
| --- | --- |
| N#CC1=C(N)Oc2c(c(=O)oc3ccccc23)C1c1ccc(OC(=O)N2CCOCC2)cc1 (centres undefined) | 35.5 µM (active) |
| CCCCn1c(N)c(C(=O)OCC2CCCO2)c2nc3ccccc3nc21 (centres undefined) | 35.5 µM (active) |
| COP(=O)(OC)c1nc(-c2cccc3ccccc23)oc1N1CCCCC1 | 35.5 µM (active) |
| CCCCCn1c(N)c(C(=O)NCCN2CCOCC2)c2nc3ccccc3nc21 | 35.5 µM (active) |
| CCCCn1c(NC(=O)c2ccc(Br)o2)c(C(=O)OCC)c2nc3ccccc3nc21 | 35.5 µM (active) |
| CCC(C)OC(=O)c1c(N)n(Cc2cccs2)c2nc3ccccc3nc12 (centres undefined) | 35.5 µM (active) |
| COCCOC(=O)c1c(N)n(Cc2ccccc2)c2nc3ccccc3nc12 | 35.5 µM (active) |
| Nc1c(C(=O)NCCN2CCOCC2)c2nc3ccccc3nc2n1Cc1ccco1 | 39.8 µM (active) |
| N#Cc1c(Cl)nc(Cl)c2c1CCN(Cc1ccccc1)C2 | 31.6 µM (active) |
| CCOP(=O)(OCC)c1nc(-c2cccc3ccccc23)oc1N1CCCCC1 | 35.5 µM (active) |
| CC(C)OC(=O)c1c(N)n(CC2CCCO2)c2nc3ccccc3nc12 (centres undefined) | 35.5 µM (active) |
| COCCOC(=O)c1c(N)n(Cc2ccc(OC)cc2)c2nc3ccccc3nc12 | 35.5 µM (active) |
| CC(C)OCCCNC(=O)c1c(N)n(CC2CCCO2)c2nc3ccccc3nc12 (centres undefined) | 39.8 µM (active) |
| CCOC(=O)c1c(N)n(Cc2ccc(OC)cc2)c2nc3ccccc3nc12 | 25.1 µM (active) |
| CC(C)CCn1c(N)c(C(=O)NCc2cccs2)c2nc3ccccc3nc21 | 28.2 µM (active) |
| COCCCn1c(N)c(C(=O)OC(C)COC)c2nc3ccccc3nc21 (centres undefined) | 39.8 µM (active) |
| COc1ccc(CNc2oc(-c3cccc4ccccc34)nc2P(=O)(OC)OC)cc1 | 35.5 µM (active) |
| CC(C)CCn1c(N)c(C(=O)OCC2CCCO2)c2nc3ccccc3nc21 (centres undefined) | 31.6 µM (active) |
| CCOC(=O)c1c(N)n(CCCOC(=O)c2ccco2)c2nc3ccccc3nc12 | 35.5 µM (active) |
| CC(=O)N1CCC2(CC1)CC(=O)c1cc(OCC(=O)N3CCC4(CC3)OCCO4)ccc1O2 | 31.6 µM (active) |

| Structure (SMILES) | Potency |
| --- | --- |
| CCCOC(=O)c1c(N)n(Cc2cccs2)c2nc3ccccc3nc12 | 39.8 µM (active) |
| COCCOC(=O)c1c(N)n(Cc2ccco2)c2nc3ccccc3nc12 | 35.5 µM (active) |
| COC(=O)c1ccc(C(=O)OC)c(NC(=O)Oc2ccccc2)c1 | 31.6 µM (active) |
| CCOP(=O)(OCC)c1nc(-c2cccc3ccccc23)oc1NCCc1ccc(OC)cc1 | 31.6 µM (active) |
| COCCN1Cc2cc(=O)n3c([nH]c4ccccc43)c2C1=N | 31.6 µM (active) |
| COc1ccc(-c2cc(=NCCC(=O)O)c3cc(C)ccc3o2)cc1 | 28.2 µM (active) |
| CCOP(=O)(OCC)c1nc(-c2cccc3ccccc23)oc1N1CCOCC1 | 39.8 µM (active) |
| CC(C)(C)OC(=O)c1c(N)n(Cc2ccco2)c2nc3ccccc3nc12 | 35.5 µM (active) |
| COCCCn1c(N)c(C(=O)OCCOC)c2nc3ccccc3nc21 | 31.6 µM (active) |
| COP(=O)(OC)c1nc(-c2cccc3ccccc23)oc1NCCc1ccccc1 | 31.6 µM (active) |
| CN1CCc2c(C#N)c(Cl)nc(Cl)c2C1 | 35.5 µM (active) |
| COc1ccc(-c2cc(=NCCCCCC(=O)O)c3cc(C)ccc3o2)cc1 | 31.6 µM (active) |
| COC(=O)c1c(N)n(Cc2ccc(OC)cc2)c2nc3ccccc3nc12 | 35.5 µM (active) |
| O=C(c1cc2c(s1)-c1ccccc1OC2)N1CCC2(CC1)OCCO2 | 39.8 µM (active) |
| CCCNC(=O)c1c(N)n(CC2CCCO2)c2nc3ccccc3nc12 (centres undefined) | 31.6 µM (active) |
| CC(C)CCOC(=O)c1c(N)n(CC2CCCO2)c2nc3ccccc3nc12 (centres undefined) | 39.8 µM (active) |
| COCCNC(=O)c1c(N)n(Cc2ccco2)c2nc3ccccc3nc12 | 31.6 µM (active) |
| CCOC(=O)c1c(N)n(Cc2ccco2)c2nc3ccccc3nc12 | 39.8 µM (active) |
| Nc1c(C(=O)OC2CCCCC2)c2nc3ccccc3nc2n1CC1CCCO1 (centres undefined) | 35.5 µM (active) |
